The record followed here is PubChem BioAssay AID651784 (National Center for Advancing Translational Sciences (NCATS), 2012).

Records with an inconclusive call do not appear. Activity calls are given as the source filed them. The call rests on the fitted dose curve; in most records, active means well fitted inhibition curve with a large enough effect; inconclusive means small, poorly fitted or top-dose-only effect; inactive means no such curve, though single readings can be large or run the other way.
Potency means the concentration at half of the fitted maximal effect.

This experiment is described as follows: Acumen qHTS Assay for Inhibitors of the mTORC1 Signaling Pathway in MEF (Tsc2-/-, p53-/-) Cells: Hit Validation.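 Further: phospho-rpS6 Ser235/236 immunofluorescence normalized to propidium iodide cell count; nearly all actives have a fitted effect of over 65% in size.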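 On activity change, negative = inhibition: cells exposed to compound for 24 hours; plate controls were DMSO for no effect and 7.5 nM rapamycin control for full effect.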 The following applies: Acumen imaging; activity change, negative = inhibition: at 37.3 µM (top of the series).
On to `O=C(NCc1ccc(F)cc1)c1ccc2c(Cl)c3c(nc2c1)CCCC3`, for which the activity change, negative = inhibition is 26.5%.

As for `Cc1cccc(Nc2nnc(-c3ccc(C)c(S(=O)(=O)N4CCN(C)CC4)c3)c3ccccc23)c1`, the activity change, negative = inhibition was -6.53%.

For the molecule `Cc1ccc(C)c(Cn2c3ccccc3c3cnn(CC(=O)NC(C)CCc4ccccc4)c(=O)c32)c1` (stereo not drawn), the Potency was 7.36 µM (active).

On to `CN1CCN(C2(CNC(=O)COc3ccc(C(C)(C)C)cc3)CCCCC2)CC1`, for which the Potency is 14.7 µM (active). In the case of `Cc1oc(-c2ccccc2F)nc1Cn1c(SCc2cccc(Cl)c2)nc2ccncc21`, the activity change, negative = inhibition is -12.7%. Same read-out and setting: as for `CCC(C(=O)N1CCN(c2cccc(C)c2C)CC1)n1nc(C)c2sc3ccccc3c2c1=O` (stereo not drawn), the figure is -0.603%; as for `Cc1ccc(C)c(S(=O)(=O)NCC(c2ccco2)S(=O)(=O)c2ccc(F)cc2)c1` (stereo not drawn), -16.2%. `COc1ccc(-c2cc(C(F)(F)F)nc(S(=O)(=O)CCCC(=O)Nc3ccccc3C(F)(F)F)n2)cc1OC`: the Potency is 13.1 µM (active). `O=C(CC(NCc1cccnc1)C(=O)O)Nc1ccc(O)cc1` (stereo not drawn): the activity change, negative = inhibition is 5.37%. `COC(=O)c1ccccc1NC(=O)c1nc(S(=O)(=O)Cc2cccc(C)c2)ncc1Cl`: the Potency was 4.14 µM (active). Same read-out and setting: next, `COc1ccc(-c2nnc(SCC(=O)NCc3ccccc3)nc2-c2ccc(OC)c(OC)c2)cc1OC`: 18.5 µM (active). With `Cc1ccccc1NC(=O)Cn1cc(C(=O)c2cccs2)c2ccccc21`, the activity change, negative = inhibition was 1.72%. The same measure, in the same setting: next, `COc1ccc(-n2ncc3c(NCCCOC(C)C)ncnc32)cc1`: 1.17%; `CCc1ccc(NC(=O)C2CCCN(S(=O)(=O)c3cccc4cccnc34)C2)cc1` (stereo not drawn): -7.11%; `Cc1ccc(-c2nnc(C3CCN(S(=O)(=O)c4ccc(C)c(C)c4)CC3)o2)cc1`: -7.22%. With `O=C(NCCN1CCN(c2cccc(Cl)c2)CC1)Nc1ccccc1C(F)(F)F`, the activity change, negative = inhibition is -3.27%. The same measure, in the same setting: next, `COc1ccc(CNC(=O)C2CCN(c3nc4ccc(C)cc4[nH]3)CC2)cc1`: 22.4%. `COc1ccc(CNC(=O)c2cccc(N3CCCS3(=O)=O)c2)cc1OC`: the Potency was 5.21 µM (active).

Turning to `CCCCC1CCC(C(=O)N2CC(=O)Nc3ccc(Cl)cc3C2c2ccc(F)cc2)CC1` (stereo not drawn), the activity change, negative = inhibition was -41.1%.

On to `CCCCS(=O)(=O)c1oc(-c2cccs2)nc1S(=O)(=O)c1ccc(F)cc1`, for which the Potency was 3.69 µM (active).

Consider `CC(C)S(=O)(=O)c1oc(-c2ccc(F)cc2)nc1S(=O)(=O)c1ccc(F)cc1`, for which the activity change, negative = inhibition was -95%. Still for that read-out and setting: as for `Cc1cc(NC(=O)c2ccco2)cc(-c2nc3cc(Cl)ccc3o2)c1O`, the figure is -46.5%.

Turning to `CCOCc1cc(CN2CCN(c3ccccc3OC)CC2)c(O)c2ncccc12`, the Potency is 5.21 µM (active). Consider `CCCC1=Nc2cc(C(=O)NCc3ccccc3)ccc2Sc2ccccc21`, for which the Potency was 4.14 µM (active). For the molecule `COCc1oc2ccc(NS(=O)(=O)c3ccc(C)cc3)cc2c1C(=O)OC`, the activity change, negative = inhibition was -61.3%. As to `CCc1nnc(SC(CC)C(=O)Nc2cccc(OC)c2)c2cc3oc(C)cc3n12` (stereo not drawn), the activity change, negative = inhibition was -6.5%. On the same count and under the same terms, next, `COc1ccc(CNCCC(c2ccc3c(c2)OCO3)c2ccccc2OC)cc1` (stereo not drawn): -87.3%; `CCC(=O)C1=C(c2ccc(F)cc2)N(C(=O)CC)n2cnnc2S1`: -29.5%. Consider `FC(F)(F)c1cccc(Nc2nc3nonc3nc2Nc2ccc(Cl)cc2)c1`, for which the Potency was 1.65 µM (active). Take `Cc1cc(C)cc(NC(=O)c2cnn(-c3ccc(C)c(C)c3)c2C2CCNCC2)c1`: the activity change, negative = inhibition was -31.5%. Consider `O=C(CC1(O)C(=O)N(CCc2ccccc2)c2ccc(Br)cc21)c1ccccc1O` (stereo not drawn), for which the Potency was 6.56 µM (active).

Turning to `COc1ccc(NC(=O)C(NC(=O)/C=C\c2ccc3c(c2)OCO3)c2ccccc2)cc1` (stereo not drawn), the Potency was 11.7 µM (active). For the molecule `Cc1ccccc1CS(=O)(=O)c1ncc(Cl)c(C(=O)Nc2nnc(C(C)C)s2)n1`, the activity change, negative = inhibition is -92.9%. Same read-out and setting: as for `CCN(CC)CCNC(=O)c1ccc(Cn2c(=O)c3cccn3c3cccnc32)cc1`, the figure is -24.3%. With `CCN(CC)CCn1c(=N)n(CC(O)COc2ccccc2C)c2ccccc21` (stereo not drawn), the Potency is 4.65 µM (active). Consider `CC(C)CCNC(=O)c1cccc(Nc2nc3ccccc3n3nnnc23)c1`, for which the activity change, negative = inhibition was -88.5%.

`CCCCS(=O)(=O)c1nc(-c2ccc(Br)cc2)cc(-c2ccccc2)c1C#N`: the Potency was 6.56 µM (active). For the molecule `CCN(CC)CCn1c(=N)n(CCOc2ccccc2Cl)c2ccccc21`, the activity change, negative = inhibition was -149%.
